# Measured values as given in PubChem BioAssay (NCATS).
# Inconclusive results are not listed. Where a call stands in place of a potency, no number is given. The source made the active and inactive calls. Unless noted, the call rests on the fitted dose curve; in most records, active means well fitted curve in the direction sought with a large enough effect; inconclusive means small, poorly fitted or top-dose-only effect, or another doubt; inactive means no such curve, though single readings can be large; an effect the other way counts as inactive or inconclusive.
# How the values were obtained:
# [1] = qHTS for differential inhibitors of proliferation of Plasmodium falciparum line Dd2 (AID 1882); details: Potency: Plasmodium falciparum Dd2 proliferation inhibition; further: nearly all actives have a fitted effect of over 65% in size; further: potency means the concentration at half of the fitted maximal effect
# How it was run: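 RBC culture, 0.3% parasitemia / 2.5% Hct final; cpd added by pin tool in DMSO; 72 h, 37 C, 5% CO2; lysis buffer + SYBR Green I, o/n RT dark; FI 485/535; norm. to artemisinin 0.29 uM and DMSO.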
# [2] = qHTS for differential inhibitors of proliferation of Plasmodium falciparum line W2 (AID 1883); details: Potency: Plasmodium falciparum W2 proliferation inhibition;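 further: potency means the concentration at half of the fitted maximal effect; parasites grown with compound for 72 h before lysis and staining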
# [3] = biological target: ATP-dependent DNA helicase Q1 (Homo sapiens) (UniProt P46063); experiment: qHTS Validation Assay for Inhibitors of RecQ-Like Dna Helicase 1 (RECQ1) (AID 2353)
# How it was run: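 RECQ1T1 50 nM; forked duplex (20 bp + 30-nt ss tails) 200 nM, ATP 2 mM final; pH 8.0, 2 mM MgCl2, 2.5 ug/ml poly(dI-dC); 15 min compound preincubation; discontinuous kinetic read over 2 h at RT.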
# [4] = Validation screen for small molecules that induce DNA re-replication in MCF 10A normal breast cells (AID 463097); further: nearly all actives have a fitted effect of over 60% in size; further: potency means the concentration at half of the fitted maximal effect
# How it was run: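 DNA re-replication was detected as a rise in nuclei with elevated Hoechst fluorescence after a 48 hr compound exposure of MCF 10A cells at 37 C.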
# [5] = Quantitative high throughput screen for delayed death inhibitors of the malarial parasite plastid, 96 hour incubation (AID 488745); further: nearly all actives have a fitted effect of over 70% in size; further: potency means the concentration at half of the fitted maximal effect
# How it was run: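 Luciferase-expressing P. falciparum, infected RBCs 2% Hct/0.1% parasitemia (final); 96 h cpd exposure, 37 C, 5% CO2; RPMI 1640 + 0.5% Albumax, bicarbonate, gentamycin. Readout: luminescence loss = growth inhibition.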
# [6] = Quantitative high throughput screen for delayed death inhibitors of the malarial parasite plastid, 48 hour incubation (AID 488752); further: nearly all actives have a fitted effect of over 65% in size; further: potency means the concentration at half of the fitted maximal effect
# How it was run: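 Luciferase-expressing P. falciparum in RBCs, 2% Hct, 0.1% parasitemia final; RPMI 1640 + 0.5% Albumax; 48 h, 37 C, 5% CO2; luminescence readout, signal drop = growth inhibition.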
# [7] = qHTS for differential inhibitors of proliferation of Plasmodium falciparum line HB3 (AID 1886); details: Potency: Plasmodium falciparum HB3 proliferation inhibition;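 further: parasites grown with compound for 72 h before SYBR Green readout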; further: potency means the concentration at half of the fitted maximal effect
# [8] = biological target: RecQ-like DNA helicase BLM (Homo sapiens) (UniProt P54132); experiment: qHTS Validation Assay for Inhibitors of Bloom's syndrome helicase (BLM) (AID 2364)
# How it was run: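 Forked 20-bp duplex substrate (200 nM, TAMRA/BHQ-2) plus 2 mM ATP added after 15 min compound preincubation with 50 nM enzyme, pH 8.0, poly(dI-dC) 2.5 ug/ml. Strand separation followed by fluorescence (525/598 nm) over 2 h, normalized to enzyme-free and DMSO controls.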
# [9] = Cytometric Cell-Based qHTS for Inhibitors of the mTORC1 Signaling Pathway in MEF (Tsc2-/-, p53-/-) Cells (AID 2660);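 further: Tsc2 and p53 null MEFs carrying empty vector with compound for 24 h; percent of cells above a phospho-rpS6 to PI ratio cutoff in each well; series mostly up to about 38 µM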
# How it was run: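 Percent of cells positive for normalized phospho-S6 staining is reported, with the cutoff set from rapamycin (7.5 nM) versus DMSO wells. Tsc2-/-, p53-/- MEFs received compound for 24 hrs.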
# [10] = High Content Imaging Cell-Based qHTS for Inhibitors of the mTORC1 Signaling Pathway in MEF (Tsc2-/-, p53-/-) Cells (AID 2666);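 further: percent of cells scored positive for phospho-rpS6 Ser235/236 immunostaining by imaging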
# How it was run: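 Tsc2-/-, p53-/- MEFs (empty-vector stable) grown in DMEM + 10% FBS were exposed to compounds for 24 hrs at 37 degree Celsius, fixed, and stained with Alexa-488 anti-phospho-rpS6 Ser235/236 plus Hoechst. Imaging gave the percentage of positive cells per well.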
# [11] = High Content Imaging Cell-Based qHTS for Inhibitors of the mTORC1 Signaling Pathway in MEF Cells (AID 2667);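 further: Tsc2-/- p53-/- MEFs stably re-expressing wild-type Tsc2 exposed 24 h; series mostly up to about 38 µM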
# How it was run: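 Tsc2-/-, p53-/- MEFs stably re-expressing WT Tsc2, grown in DMEM + 10% FBS, were treated with compounds for 24 hrs at 37 degree Celsius, fixed, and stained with Alexa-488 phospho-rpS6 Ser235/236 antibody plus Hoechst; results given as % positive cells.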
# [12] = Cytometry Cell-Based qHTS for Inhibitors of the mTORC1 Signaling Pathway in MEF cells (AID 2668);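 further: Tsc2-/- p53-/- mouse embryonic fibroblasts stably re-expressing wild-type Tsc2; percent cells positive for phospho-rpS6 Ser235/236 relative to propidium iodide stain; series mostly up to about 38 µM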
# How it was run: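 Pathway inhibition in WT Tsc2-rescued Tsc2-/-, p53-/- MEFs is measured as the Alexa-488 phospho-rpS6 to propidium iodide intensity ratio after 24 hrs of compound at 37 degree Celsius. PI-stained cell number gives viability.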
# [13] = biological target: Ubiquitin carboxyl-terminal hydrolase 2 (Homo sapiens) (UniProt O75604); experiment: qHTS Validation Assay for Inhibitors of Ubiquitin-specific Protease USP2a Using CHOP2 as the Reporter (AID 463106)
# How it was run: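 Readout was coupled fluorescence (Ex 485/Em 531 nm), read 60 min after adding 25 nM final Ub-CHOP2 and 25 nM reporter substrate. Beforehand, 10 nM final USP2 core had 30 min at RT with compound in pH 8.0 buffer. Curves were fitted after normalization to NEM and flagged for artifacts using time-zero reads.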
# [14] = biological target: DNA polymerase III PolC-type (Bacillus subtilis (strain 168)) (UniProt P13267); experiment: qHTS Validation Assay for the Inhibitors of DNA Replication in Gram-Positive Bacteria (AID 485295);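 further: reconstituted holoenzyme with PolC plus beta clamp SSB and primase; PicoGreen fluorescence of double-stranded DNA made on primed circular M13 template; series mostly up to about 57 µM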
# How it was run: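 Primed replication of single-stranded M13Gori by a four-protein B. subtilis holoenzyme is measured at room temperature. Double-stranded product is quantified by PicoGreen fluorescence after an EDTA stop; inhibition is scaled between DMSO and EDTA controls.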
# [15] = biological target: Tumor susceptibility gene 101 protein (Homo sapiens) (UniProt Q99816); experiment: qHTS Validation Assay for Iinhibitors of HIV-1 Budding by Blocking the Interaction of PTAP/TSG101 (AID 485342; calls by dose curve)
# How it was run: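 Fluorescence anisotropy measured PTAP-Tsg101 interaction. Final concentrations were 10 uM protein domain and 50 nM labeled peptide, equilibrated 20 min at room temperature.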
# [16] = qHTS Validation Assay to Find Inhibitors of Chronic Active B-Cell Receptor Signaling (AID 485345; active means well fitted curve in the direction sought with a large enough effect in the main read-out, with a control signal flat, not every such curve was filed as active)
# How it was run: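 Read-out: ratio of filter-corrected green (IkappaBalpha fusion) to red (native) luciferase signal in doxycycline-induced TMD8 cells after 4 h at 37C. Titration spanned 46 uM–3 nM; Data were normalised to basal cells and 10 uM MG-132 wells.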
# [17] = biological target: Beta-2 adrenergic receptor (Homo sapiens) (UniProt P07550); experiment: qHTS validation assay of beta-arrestin-biased ligands of beta2-adrenergic receptor (AID 485366)
# How it was run: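 Screening used a titration range of up to 46 microM in a beta-arrestin recruitment Tango luciferase assay. Cells in 1% FBS medium were treated 18 hr at 37 degrees C, and luminescence was normalized to %Activity.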
# [18] = biological target: ATP-dependent 6-phosphofructokinase (Trypanosoma brucei brucei) (UniProt O15648); experiment: qHTS Validation Assay to Find Inhibitors of T. brucei phosphofructokinase (AID 485368)
# How it was run: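 PFK-generated ADP was measured after 45 min at room temperature using ADP-Glo. The reaction contained 0.5 mM F6P and 0.1 mM ATP.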
# [19] = qHTS Assay for Identification of Small Molecule Inducers of Hypoxia Response (AID 2120; active means well fitted curve in the direction sought with a large enough effect in the signal ratio, with a control signal flat, not every such curve was filed as active; the % refers to the signal ratio)
# How it was run: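 Read-out: CCF4 FRET emission ratio 460nm/530nm (excitation 405nm), converted to %Activity, with AC50 fitted across a compound titration. ME-180 cells carried an HRE-driven beta-lactamase reporter; compound exposure 17 h, 37 degrees C.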
# [20] = qHTS Assay for Modulators of Human Peripheral Myelin Protein 22 (PMP22) Expression/Activity (AID 1967; active means well fitted curve in the direction sought with a large enough effect in the signal ratio; the % refers to the signal ratio)
# How it was run: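 Quantitative HTS in a mouse Schwann cell line expressing dual click beetle luciferases: Pmp22 promoter (green) and control EF-alpha promoter (red). After 24h treatment, corrected green/red signal ratio gave %Activity relative to untreated cells.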
# DNA polymerase III PolC-type (Bacillus subtilis (strain 168)), sequence (P13267 whole entry, looked up): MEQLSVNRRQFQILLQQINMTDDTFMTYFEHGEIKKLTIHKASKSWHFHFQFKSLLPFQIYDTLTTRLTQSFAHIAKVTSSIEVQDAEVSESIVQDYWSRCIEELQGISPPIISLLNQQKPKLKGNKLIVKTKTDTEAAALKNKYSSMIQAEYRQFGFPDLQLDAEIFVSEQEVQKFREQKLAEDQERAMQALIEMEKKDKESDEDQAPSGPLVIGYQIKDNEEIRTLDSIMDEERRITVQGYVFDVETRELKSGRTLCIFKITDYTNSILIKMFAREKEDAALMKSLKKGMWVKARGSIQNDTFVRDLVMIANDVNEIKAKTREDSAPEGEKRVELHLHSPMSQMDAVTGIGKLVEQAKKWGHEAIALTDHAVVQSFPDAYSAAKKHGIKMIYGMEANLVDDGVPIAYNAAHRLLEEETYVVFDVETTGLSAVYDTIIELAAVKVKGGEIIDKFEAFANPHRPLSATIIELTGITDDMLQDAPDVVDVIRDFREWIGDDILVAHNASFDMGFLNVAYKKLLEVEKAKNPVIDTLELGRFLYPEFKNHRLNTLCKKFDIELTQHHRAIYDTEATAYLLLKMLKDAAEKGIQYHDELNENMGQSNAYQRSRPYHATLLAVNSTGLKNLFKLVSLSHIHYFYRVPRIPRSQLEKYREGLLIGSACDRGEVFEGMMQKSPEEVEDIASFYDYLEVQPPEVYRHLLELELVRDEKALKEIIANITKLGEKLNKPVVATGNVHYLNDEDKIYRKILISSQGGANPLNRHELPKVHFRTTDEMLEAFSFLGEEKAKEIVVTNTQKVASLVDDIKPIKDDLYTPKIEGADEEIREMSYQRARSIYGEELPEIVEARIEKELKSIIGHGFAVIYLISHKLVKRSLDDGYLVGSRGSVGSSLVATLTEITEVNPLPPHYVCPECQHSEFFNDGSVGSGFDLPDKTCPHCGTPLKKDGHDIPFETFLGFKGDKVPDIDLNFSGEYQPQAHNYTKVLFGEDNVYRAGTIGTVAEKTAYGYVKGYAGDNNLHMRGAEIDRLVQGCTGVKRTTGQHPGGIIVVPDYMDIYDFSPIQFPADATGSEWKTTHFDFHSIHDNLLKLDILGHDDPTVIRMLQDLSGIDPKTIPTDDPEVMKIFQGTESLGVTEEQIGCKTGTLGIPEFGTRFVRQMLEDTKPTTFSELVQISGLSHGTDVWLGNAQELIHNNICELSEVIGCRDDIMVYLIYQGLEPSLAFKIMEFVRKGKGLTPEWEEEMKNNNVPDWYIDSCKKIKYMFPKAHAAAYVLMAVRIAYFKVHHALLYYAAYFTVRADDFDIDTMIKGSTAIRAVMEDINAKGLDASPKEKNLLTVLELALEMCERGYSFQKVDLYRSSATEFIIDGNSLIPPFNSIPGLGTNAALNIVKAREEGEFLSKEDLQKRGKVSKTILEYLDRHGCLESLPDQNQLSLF
# ATP-dependent DNA helicase Q1 (Homo sapiens), sequence (P46063 whole entry, looked up): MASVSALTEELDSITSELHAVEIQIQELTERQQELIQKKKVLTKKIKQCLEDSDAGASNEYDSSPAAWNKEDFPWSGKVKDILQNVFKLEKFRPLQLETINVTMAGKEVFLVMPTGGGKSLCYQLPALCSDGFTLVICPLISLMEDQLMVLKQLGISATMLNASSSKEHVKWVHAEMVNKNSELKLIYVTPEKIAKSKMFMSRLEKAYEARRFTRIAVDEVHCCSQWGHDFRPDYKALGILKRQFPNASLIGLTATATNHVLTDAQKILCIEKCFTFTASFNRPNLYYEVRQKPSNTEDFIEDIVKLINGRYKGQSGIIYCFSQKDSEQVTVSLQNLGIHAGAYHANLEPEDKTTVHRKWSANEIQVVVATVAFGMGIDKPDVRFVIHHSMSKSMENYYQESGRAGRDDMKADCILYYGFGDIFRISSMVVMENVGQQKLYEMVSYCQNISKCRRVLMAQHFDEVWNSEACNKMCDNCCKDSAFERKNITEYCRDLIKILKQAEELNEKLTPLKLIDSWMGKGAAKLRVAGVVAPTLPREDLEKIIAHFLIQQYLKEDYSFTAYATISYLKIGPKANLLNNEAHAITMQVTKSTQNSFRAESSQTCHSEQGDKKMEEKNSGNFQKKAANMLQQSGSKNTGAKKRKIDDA
# RecQ-like DNA helicase BLM (Homo sapiens), sequence (P54132 whole entry, looked up): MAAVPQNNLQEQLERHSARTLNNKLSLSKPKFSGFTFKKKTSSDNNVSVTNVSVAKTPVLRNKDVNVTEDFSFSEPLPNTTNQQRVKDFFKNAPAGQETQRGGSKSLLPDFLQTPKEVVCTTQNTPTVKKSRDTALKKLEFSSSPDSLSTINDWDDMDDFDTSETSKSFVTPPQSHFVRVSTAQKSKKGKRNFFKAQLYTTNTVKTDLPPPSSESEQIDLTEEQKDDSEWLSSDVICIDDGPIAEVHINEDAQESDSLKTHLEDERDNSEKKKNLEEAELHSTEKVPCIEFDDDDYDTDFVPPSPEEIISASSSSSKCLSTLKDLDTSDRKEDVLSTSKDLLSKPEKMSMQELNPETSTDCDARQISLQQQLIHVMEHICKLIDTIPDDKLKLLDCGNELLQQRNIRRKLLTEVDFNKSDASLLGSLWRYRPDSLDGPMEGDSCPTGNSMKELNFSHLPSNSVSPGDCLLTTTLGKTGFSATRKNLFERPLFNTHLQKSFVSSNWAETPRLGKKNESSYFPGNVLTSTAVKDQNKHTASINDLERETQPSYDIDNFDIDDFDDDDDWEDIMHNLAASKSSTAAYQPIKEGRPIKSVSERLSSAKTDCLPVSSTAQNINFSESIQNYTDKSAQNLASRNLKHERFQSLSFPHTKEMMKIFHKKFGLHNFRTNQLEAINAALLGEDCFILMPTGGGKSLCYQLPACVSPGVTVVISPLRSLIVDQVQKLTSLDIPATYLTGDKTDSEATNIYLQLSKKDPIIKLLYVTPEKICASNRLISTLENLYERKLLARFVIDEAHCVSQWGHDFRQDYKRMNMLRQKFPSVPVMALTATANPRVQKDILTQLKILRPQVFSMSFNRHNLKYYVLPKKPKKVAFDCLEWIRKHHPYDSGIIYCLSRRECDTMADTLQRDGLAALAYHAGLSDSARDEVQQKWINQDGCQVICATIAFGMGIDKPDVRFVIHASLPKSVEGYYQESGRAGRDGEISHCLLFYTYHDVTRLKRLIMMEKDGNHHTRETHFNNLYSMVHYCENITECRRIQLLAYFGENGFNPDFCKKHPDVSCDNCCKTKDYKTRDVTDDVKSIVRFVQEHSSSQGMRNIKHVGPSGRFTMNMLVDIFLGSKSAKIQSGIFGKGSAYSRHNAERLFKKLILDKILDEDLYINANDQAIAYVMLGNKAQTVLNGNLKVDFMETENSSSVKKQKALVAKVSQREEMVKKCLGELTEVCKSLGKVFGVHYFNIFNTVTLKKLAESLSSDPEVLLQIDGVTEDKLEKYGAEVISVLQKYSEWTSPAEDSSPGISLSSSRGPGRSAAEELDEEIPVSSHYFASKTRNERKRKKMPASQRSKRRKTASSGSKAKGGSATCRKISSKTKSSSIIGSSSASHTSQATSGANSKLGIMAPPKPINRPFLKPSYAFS
# Tumor susceptibility gene 101 protein (Homo sapiens), sequence (Q99816 whole entry, looked up, the tested form may be a part): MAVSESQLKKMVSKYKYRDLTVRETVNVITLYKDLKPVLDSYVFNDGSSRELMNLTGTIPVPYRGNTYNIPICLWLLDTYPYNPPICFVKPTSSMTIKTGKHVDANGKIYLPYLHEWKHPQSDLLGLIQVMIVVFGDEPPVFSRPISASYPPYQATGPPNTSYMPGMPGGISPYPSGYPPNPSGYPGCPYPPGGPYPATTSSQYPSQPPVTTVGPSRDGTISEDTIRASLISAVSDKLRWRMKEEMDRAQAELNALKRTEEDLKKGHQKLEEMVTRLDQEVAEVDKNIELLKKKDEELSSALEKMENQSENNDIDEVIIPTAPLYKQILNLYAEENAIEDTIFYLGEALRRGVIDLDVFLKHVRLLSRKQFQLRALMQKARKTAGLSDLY
# Beta-2 adrenergic receptor (Homo sapiens), sequence (P07550 whole entry, looked up): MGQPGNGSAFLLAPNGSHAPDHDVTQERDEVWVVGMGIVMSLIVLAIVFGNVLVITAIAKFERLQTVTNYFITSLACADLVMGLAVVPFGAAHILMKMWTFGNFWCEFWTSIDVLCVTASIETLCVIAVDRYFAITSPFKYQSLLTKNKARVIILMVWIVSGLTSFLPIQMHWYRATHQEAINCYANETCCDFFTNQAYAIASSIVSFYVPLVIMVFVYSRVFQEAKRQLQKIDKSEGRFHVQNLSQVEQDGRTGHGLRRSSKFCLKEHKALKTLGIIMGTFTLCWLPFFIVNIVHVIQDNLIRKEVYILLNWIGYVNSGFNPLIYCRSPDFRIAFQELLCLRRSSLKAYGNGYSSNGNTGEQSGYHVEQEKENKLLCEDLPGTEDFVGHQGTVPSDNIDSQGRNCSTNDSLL
# ATP-dependent 6-phosphofructokinase (Trypanosoma brucei brucei), sequence (O15648 whole entry, looked up): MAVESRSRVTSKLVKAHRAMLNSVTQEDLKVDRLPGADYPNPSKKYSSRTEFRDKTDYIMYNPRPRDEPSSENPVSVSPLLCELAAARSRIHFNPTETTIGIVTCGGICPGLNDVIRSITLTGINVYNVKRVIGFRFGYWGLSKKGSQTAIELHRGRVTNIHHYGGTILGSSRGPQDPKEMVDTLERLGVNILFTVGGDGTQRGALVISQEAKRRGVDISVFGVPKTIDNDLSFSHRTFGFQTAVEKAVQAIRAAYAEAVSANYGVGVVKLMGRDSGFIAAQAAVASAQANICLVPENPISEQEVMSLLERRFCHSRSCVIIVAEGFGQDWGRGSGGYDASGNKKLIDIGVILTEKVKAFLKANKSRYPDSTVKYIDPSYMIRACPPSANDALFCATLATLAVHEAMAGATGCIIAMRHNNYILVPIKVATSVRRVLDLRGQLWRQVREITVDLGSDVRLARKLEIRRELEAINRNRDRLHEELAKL
smiles,measurement,setting,value
CC(C)(C)NC(=O)[C@H]1CC[C@H]2[C@@H]3CC[C@H]4NC(=O)C=C[C@]4(C)[C@H]3CC[C@]12C,Potency,[1],inactive
same,Potency,[2],10 µM (active)
same,outcome,[3],inactive
same,Potency,[4],inactive
same,Potency,[5],inactive
same,Potency,[6],inactive
CCN(CC)CC#CCOC(=O)C(O)(c1ccccc1)C1CCCCC1 (centres undefined),Potency,[1],8.91 µM (active)
same,Potency,[2],2.24 µM (active)
same,Potency,[7],8.91 µM (active)
same,outcome,[3],inactive
same,outcome,[8],inactive
same,outcome,[9],inactive
same,Potency,[10],inactive
same,outcome,[11],inactive
same,Potency,[12],inactive
same,Potency,[4],inactive
same,outcome,[13],inactive
same,outcome,[14],inactive
same,outcome,[15],inactive
same,outcome,[16],inactive
same,outcome,[17],inactive
same,Potency,[18],inactive
same,Potency,[5],inactive
Cc1ccc(S(=O)(=O)N[C@@H](Cc2ccccc2)C(=O)CCl)cc1,Potency,[2],11.2 µM (active)
same,Potency,[7],inactive
same,outcome,[3],inactive
same,outcome,[13],inactive
same,outcome,[14],inactive
same,outcome,[15],inactive
same,outcome,[17],inactive
same,Potency,[5],inactive
same,Potency,[6],inactive
N=C(N)c1ccc(OCCCCCOc2ccc(C(=N)N)cc2)cc1,outcome,[19],inactive
Cc1noc(NS(=O)(=O)c2ccc(N)cc2)c1C,outcome,[19],inactive
CCCCS(=N)(=O)CCC(N)C(=O)O (centres undefined),Potency,[1],inactive
same,Potency,[7],inactive
same,outcome,[20],inactive
same,outcome,[3],inactive
same,outcome,[8],inactive
same,outcome,[9],inactive
same,Potency,[10],inactive
same,outcome,[11],inactive
same,Potency,[12],inactive
same,Potency,[4],inactive
same,outcome,[13],inactive
same,outcome,[14],inactive
same,outcome,[15],inactive
same,outcome,[16],inactive
same,outcome,[17],inactive
same,Potency,[18],inactive
same,Potency,[5],inactive
same,Potency,[6],2.08 µM (active)
COc1ccc2cc3[n+](cc2c1OC)CCc1cc2c(cc1-3)OCO2,outcome,[19],inactive
CCN(CC)CCn1c(=O)c(Cc2ccc(OC)cc2)nc2ccccc21,outcome,[9],inactive
same,Potency,[10],inactive
same,outcome,[11],inactive
same,Potency,[12],inactive
same,outcome,[13],inactive
same,outcome,[14],inactive
same,outcome,[15],inactive
same,outcome,[17],inactive
same,Potency,[18],inactive
CC(=O)[C@H]1CC[C@H]2[C@@H]3CCC4=CC(=O)CC[C@]4(C)[C@H]3CC[C@]12C,outcome,[3],inactive
same,outcome,[8],inactive
same,outcome,[9],inactive
same,Potency,[10],inactive
same,outcome,[11],inactive
same,Potency,[12],inactive
same,Potency,[4],inactive
same,outcome,[13],inactive
same,outcome,[14],inactive
same,outcome,[15],inactive
same,outcome,[17],inactive
same,Potency,[18],inactive
same,Potency,[6],inactive
CC(=O)Oc1ccccc1C(=O)Nc1ncc([N+](=O)[O-])s1,outcome,[19],inactive
NC(=O)c1ccc2[nH]ccc2c1,outcome,[9],inactive
same,Potency,[10],inactive
same,outcome,[11],inactive
same,Potency,[12],inactive
same,outcome,[13],inactive
same,outcome,[14],inactive
same,outcome,[15],inactive
same,outcome,[16],inactive
same,outcome,[17],inactive
COc1cc2ncnc(Nc3cccc(Cl)c3)c2cc1OC,Potency,[2],7.94 µM (active)
same,Potency,[7],10 µM (active)
same,outcome,[3],inactive
same,outcome,[9],inactive
same,Potency,[10],inactive
same,outcome,[11],inactive
same,Potency,[12],inactive
same,outcome,[13],inactive
same,outcome,[14],inactive
same,outcome,[15],inactive
same,outcome,[17],inactive
same,Potency,[5],3.29 µM (active)
same,Potency,[6],2.62 µM (active)
CC1CC2C3CCC4=CC(=O)C=C[C@]4(C)[C@@]3(F)[C@@H](O)C[C@]2(C)[C@@]1(O)C(=O)CO (some centres undefined),outcome,[9],inactive
same,Potency,[10],inactive
same,outcome,[11],inactive
same,Potency,[12],inactive
same,outcome,[13],inactive
same,outcome,[14],inactive
same,outcome,[15],inactive
same,outcome,[17],inactive
OCc1ccc(-c2nn(Cc3ccccc3)c3ccccc23)o1,Potency,[2],8.91 µM (active)
same,outcome,[3],inactive
same,outcome,[9],inactive
same,Potency,[10],inactive
same,outcome,[11],inactive
same,Potency,[12],inactive
same,Potency,[4],12.6 µM (active)
same,outcome,[13],inactive
same,outcome,[14],inactive
same,outcome,[15],inactive
same,outcome,[17],inactive
same,Potency,[5],inactive
same,Potency,[6],inactive
